The values below come from PubChem BioAssay (NCATS).

Values without a mark were called inactive. Records with an inconclusive call do not appear. Active and inactive are the calls of the source. Unless noted, calls follow the shape of the dose curve; as a rule, active = well fitted curve in the direction sought with a large enough effect; inconclusive = small, poorly fitted or top-dose-only effect, or another doubt; inactive = no such curve, though single readings can be large; an effect the other way counts as inactive or inconclusive.

In assay [1] the target is Tyrosine-protein phosphatase non-receptor type substrate 1 (Homo sapiens) + Leukocyte surface antigen CD47 (Homo sapiens) (UniProt P78324+Q08722). The assay is described as follows: CD47-SIRPalpha protein protein interaction - HTRF assay qHTS validation (AID 1347058; active = well fitted curve in the direction sought with a large enough effect in the signal ratio, not every such curve was filed as active; the % refers to the signal ratio; also: series mostly up to about 38 µM). An outline of the steps: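 Soluble extracellular domains (6His-CD47, Avi-tag-biotinylated SIRPalpha) in PBS pH 7.4 with 0.05% IGEPAL CA-630. Compounds were preincubated 30 min at RT with CD47 and anti-His-Eu, then SIRPalpha and SAV-XL665 were added. TR-FRET 665/615 ratio.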

Assay [2] deals with Parathyroid hormone/parathyroid hormone-related peptide receptor (Homo sapiens) (UniProt Q03431). Briefly: qHTS for PTHR1 Agonists: Optimization Screen against the NCGC LOPAC library (AID 1347079).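 Also: GloSensor cAMP luminescence in HEK-293 GP2 cells expressing human PTHR1 with IBMX.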 Summed up: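 Signal increase flags agonism. GP2 cells, derived from HEK-293, express human PTHR1 and a GloSensor cAMP construct.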
Assay [3] is described as follows: qHTS of pediatric cancer cell lines to identify multiple opportunities for drug repurposing: Primary screen for TC32 cells (AID 1347089). Also: nearly all actives have a fitted effect of over 60% in size. An outline of the steps:
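Luminescent CellTiter-Glo read-out of metabolically active TC32 cells after 48 h compound exposure. Primary: MIPE 11-point, 0.78 nM–46 µM; NPC 8-point, 0.59 nM–46 µM. Confirmatory: 11-point dilutions.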

Assay [4] in a line: qHTS of pediatric cancer cell lines to identify multiple opportunities for drug repurposing: Primary screen for DAOY cells (AID 1347090). Also: series mostly up to about 46 µM; nearly all actives have a fitted effect of over 55% in size. Summed up: (§1)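 Viability measured as metabolically active cells via CellTiter-Glo luminescence following 48 hours of compound exposure, 11-point dilutions in confirmatory testing. 500-1,000 cells/well plated 5 hours before dosing; controls were DMSO and 2.3 µM bortezomib.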

Assay [5] is described as follows: qHTS of pediatric cancer cell lines to identify multiple opportunities for drug repurposing: Primary screen for SJ-GBM2 cells (AID 1347091). Summed up: as §1
The nature of assay [6]: qHTS of pediatric cancer cell lines to identify multiple opportunities for drug repurposing: Primary screen for A673 cells (AID 1347092). Also: nearly all actives have a fitted effect of over 45% in size. An outline of the steps: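 A673 cells (500-1,000 cells/well in growth media) were pre-incubated 5 h at 37 degrees C, then exposed to compounds for 48 h. Viability was read as CellTiter-Glo luminescence; concentration-response curves came directly from the primary screen.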

Assay [7] can be described thus: qHTS of pediatric cancer cell lines to identify multiple opportunities for drug repurposing: Primary screen for SK-N-MC cells (AID 1347093). Also: potency is read from the fitted curve at half-maximal effect. Summed up: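 Metabolically active cells were quantified by ATP-dependent luminescence (CellTiter-Glo, 15 min at room temperature) following 48 h treatment. Cells had been plated at 500-1,000 per well and settled for 5 h beforehand.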

A short description of assay [8]: qHTS of pediatric cancer cell lines to identify multiple opportunities for drug repurposing: Primary screen for BT-37 cells (AID 1347094). Also: potency is read from the fitted curve at half-maximal effect. Summed up:
(§2)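 Quantitative HTS format: each compound titrated (MIPE 11 points from 0.78 nM, NPC 8 points from 0.59 nM) onto cells plated 5 hours earlier. After 48 h at 37 degrees C, CellTiter-Glo luminescence was recorded.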

Assay [9] is described as follows: qHTS of pediatric cancer cell lines to identify multiple opportunities for drug repurposing: Primary screen for NB-EBc1 cells (AID 1347095). Summed up:
as §2

Sequence of Tyrosine-protein phosphatase non-receptor type substrate 1 (Homo sapiens) + Leukocyte surface antigen CD47 (Homo sapiens) (P78324 whole entry, looked up, the tested form may be a part): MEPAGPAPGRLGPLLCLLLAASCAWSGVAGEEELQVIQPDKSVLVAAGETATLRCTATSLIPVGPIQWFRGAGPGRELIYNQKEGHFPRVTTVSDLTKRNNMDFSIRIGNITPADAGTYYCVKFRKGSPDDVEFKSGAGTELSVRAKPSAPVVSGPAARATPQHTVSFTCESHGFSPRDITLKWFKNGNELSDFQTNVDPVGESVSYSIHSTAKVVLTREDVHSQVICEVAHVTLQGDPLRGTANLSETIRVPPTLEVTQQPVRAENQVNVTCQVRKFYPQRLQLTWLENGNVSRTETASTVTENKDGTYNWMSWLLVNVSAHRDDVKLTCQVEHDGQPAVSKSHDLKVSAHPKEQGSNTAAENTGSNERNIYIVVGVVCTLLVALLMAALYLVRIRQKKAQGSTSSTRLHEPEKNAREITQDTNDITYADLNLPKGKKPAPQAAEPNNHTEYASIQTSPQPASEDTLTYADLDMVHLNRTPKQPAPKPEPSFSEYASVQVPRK
Sequence of Tyrosine-protein phosphatase non-receptor type substrate 1 (Homo sapiens) + Leukocyte surface antigen CD47 (Homo sapiens) (Q08722 whole entry, looked up, the tested form may be a part): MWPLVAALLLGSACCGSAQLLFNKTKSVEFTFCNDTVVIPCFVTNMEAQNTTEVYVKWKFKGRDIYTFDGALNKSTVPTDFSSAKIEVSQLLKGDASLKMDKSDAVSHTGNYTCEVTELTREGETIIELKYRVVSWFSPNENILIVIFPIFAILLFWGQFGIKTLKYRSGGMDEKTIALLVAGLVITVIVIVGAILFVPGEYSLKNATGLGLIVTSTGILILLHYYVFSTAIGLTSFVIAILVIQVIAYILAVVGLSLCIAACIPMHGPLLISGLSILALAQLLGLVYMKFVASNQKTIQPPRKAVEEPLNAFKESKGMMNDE
Sequence of Parathyroid hormone/parathyroid hormone-related peptide receptor (Homo sapiens) (Q03431 whole entry, looked up): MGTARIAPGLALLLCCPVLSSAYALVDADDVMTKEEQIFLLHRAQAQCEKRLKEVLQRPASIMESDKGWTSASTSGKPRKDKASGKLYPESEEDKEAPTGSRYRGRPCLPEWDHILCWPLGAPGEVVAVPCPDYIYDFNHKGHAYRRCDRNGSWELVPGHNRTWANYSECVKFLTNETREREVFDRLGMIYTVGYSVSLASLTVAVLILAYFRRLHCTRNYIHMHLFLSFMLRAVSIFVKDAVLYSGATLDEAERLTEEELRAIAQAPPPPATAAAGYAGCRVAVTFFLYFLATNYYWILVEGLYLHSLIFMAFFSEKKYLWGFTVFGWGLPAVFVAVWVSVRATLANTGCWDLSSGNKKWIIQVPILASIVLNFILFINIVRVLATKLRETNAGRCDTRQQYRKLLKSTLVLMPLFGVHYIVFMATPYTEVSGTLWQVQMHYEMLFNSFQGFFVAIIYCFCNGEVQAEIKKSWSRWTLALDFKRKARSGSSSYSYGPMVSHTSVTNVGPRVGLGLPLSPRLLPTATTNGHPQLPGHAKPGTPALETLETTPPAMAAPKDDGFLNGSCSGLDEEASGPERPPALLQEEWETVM

With `CCCN(CCC)CCc1cccc2c1CC(=O)N2`, the outcome in [1] and in assay [2] was inactive. In addition, the Potency result in assay [3], in assay [4], in assay [5], in assay [6], in [7] and in assay [8] was “inactive” throughout. Moreover, the Potency result in assay [9] was “inactive”.

As to `O=C(O)CP(=O)(O)O`, the result in assay [1] and in [2] was inactive. Moreover, the Potency entry in [4], in [5], in assay [6], in assay [7], in assay [8] and in assay [9] was “inactive” each time.

`Cc1ccc(S(=O)(=O)NC(=O)NN2CCCCCC2)cc1`: the result in assay [1] and in [2] was inactive. In addition, the Potency entry in assay [3], in assay [4], in [5], in [6], in assay [8] and in assay [9] was “inactive” throughout.

Take `Cc1cccc(C)c1NC(=O)C(C)N` (stereo not drawn): the result in assay [1] and in [2] was inactive. Besides, the Potency result in [3], in [4], in assay [5], in assay [6], in assay [7] and in [8] was “inactive” each time. Further, in assay [9], the Potency entry is “inactive”.

As for `CN1C[C@H](C(=O)N[C@]2(C)O[C@@]3(O)[C@@H]4CCCN4C(=O)[C@H](Cc4ccccc4)N3C2=O)C[C@@H]2c3cccc4[nH]cc(c34)C[C@H]21`, the outcome in assay [1] and in assay [2] was inactive. In addition, the Potency result in assay [3], in assay [4], in assay [8] and in assay [9] was “inactive” throughout.

Turning to `COc1ccc(CCN(C)CCCC(C#N)(c2cc(OC)c(OC)c(OC)c2)C(C)C)cc1OC` (stereo not drawn), the result in [1] and in assay [2] was inactive. The Potency entry in assay [4], in assay [5], in assay [6], in [7], in assay [8] and in assay [9] was “inactive” throughout.

In the case of `Cc1ccc(=O)n(-c2ccccc2)c1`, the result in assay [1] and in assay [2] was inactive. The Potency entry in [4], in assay [5], in assay [6], in assay [7], in assay [8] and in [9] was “inactive” each time.

For `Cc1ccc(/C(=C\CN2CCCC2)c2ccccn2)cc1`, the outcome in [1] and in assay [2] was inactive. The Potency entry in assay [4], in assay [5], in assay [6], in assay [7], in assay [8] and in assay [9] was “inactive” each time.

Take `COc1cc(Cc2cnc(N)nc2N)cc(OC)c1OC`: the result in assay [1] and in [2] was inactive. The Potency entry in [3], in assay [4], in [5], in assay [6], in assay [8] and in [9] was “inactive” throughout.

`CC(C(=O)O)c1ccc(CC2CCCC2=O)cc1` (stereo not drawn): the result in assay [1] and in [2] was inactive. Further, the Potency entry in assay [3], in assay [4], in [5], in assay [6], in assay [7] and in assay [8] was “inactive” each time. In [9], the Potency entry was “inactive”.

Regarding `COC(=O)C1=C(C)NC(C)=C(C(=O)OC(C)(C)CN(C)CCC(c2ccccc2)c2ccccc2)C1c1cccc([N+](=O)[O-])c1` (stereo not drawn), the outcome in assay [1] and in assay [2] was inactive. In addition, the Potency entry in assay [5] is “inactive”. Moreover, the Potency in assay [7] was 13.3 µM (active).

Turning to `COc1ccc([C@@H]2Sc3ccccc3N(CCN(C)C)C(=O)[C@@H]2OC(C)=O)cc1`, the result in assay [1] and in assay [2] was inactive. The Potency result in [3], in assay [4], in assay [5], in assay [6], in assay [7] and in assay [8] was “inactive” each time. In [9], the Potency result is “inactive”.

With `CN(C)C(=O)Oc1ccc[n+](C)c1`, the outcome in [1] and in assay [2] was inactive. Further, the Potency result in assay [4], in assay [5], in assay [6], in [7], in [8] and in assay [9] was “inactive” each time.

Turning to `COc1cc(C(=O)OCCCN2CCCN(CCCOC(=O)c3cc(OC)c(OC)c(OC)c3)CC2)cc(OC)c1OC`, the result in assay [1] and in assay [2] was inactive. In addition, the Potency result in assay [3], in assay [4], in assay [7] and in [9] was “inactive” each time.

With `N[C@@H](COP(=O)(O)O)C(=O)O`, the result in assay [1] and in assay [2] was inactive. Further, the Potency result in assay [4], in [5], in assay [6], in [7], in assay [8] and in assay [9] was “inactive” in each case.

Consider `C#CCN(C)CCCOc1ccc(Cl)cc1Cl`, for which the outcome in assay [1] and in assay [2] was inactive. The Potency entry in [4], in assay [5], in [6], in assay [7], in assay [8] and in assay [9] was “inactive” throughout.

On to `C[N+](C)(C)CCOC(N)=O`, for which the result in assay [1] and in assay [2] was inactive. Further, the Potency entry in assay [4], in assay [5], in [6], in assay [7], in assay [8] and in assay [9] was “inactive” each time.

With `COc1ccc2c(c1OC)C(=O)O[C@@H]2[C@H]1c2c(cc3c(c2OC)OCO3)CCN1C`, the outcome in [1] and in assay [2] was inactive. Further, the Potency entry in assay [4] and in assay [8] was “inactive” in each case.

As to `CCCC(C(=O)OCCN(CC)CC)(c1ccccc1)c1ccccc1`, the outcome in assay [1] and in assay [2] was inactive. Moreover, the Potency entry in assay [3] is “inactive”. Moreover, the Potency in assay [8] is 30.9 µM (active).

Regarding `O=C(O)CN(CCN(CC(=O)O)CC(=O)O)CCN(CC(=O)O)CC(=O)O`, the outcome in assay [1] and in assay [2] was inactive. The Potency result in assay [3], in assay [4], in assay [5], in assay [6], in assay [7] and in assay [9] was “inactive” each time.
